Rows were chosen to be rich in hits. Some 2.2% of all compounds tested hit in one or more screens of this group.
APP 5UTR inh – APP translation inhibition; 0.82% of 190,000 active; inhibition, % at 2 µM; SH-SY5Y APP 5'UTR-luciferase reporter, luminescence;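 active = inhibition above a set limit, derived from the sample mean plus 3 SD, cut at about 45% in these data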
KLF5 inhibitor – inhibitors of KLF5 expression; DLD-1 KLF5 promoter-luciferase reporter, luminescence; inhibition, % at 5 µM; 0.23% of 290,000 active;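 active = inhibition above a per-plate limit of that plate's mean compound inhibition plus 3 SD, cut at about 60% in these data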;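 note: 0% = DMSO wells and 100% = LY294002 at 200 µM; higher means less KLF5 promoter-driven luciferase light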
Ba/F3 V617F tox – reduce viability of Ba/F3 cells dependent on JAK2V617F. Ba/F3 EpoR-JAK2V617F viability, ATP luminescence. AID 1446. 1.1% of 220,000 active. inhibition, % at 5.6 µM;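 active = inhibition above the campaign mean plus 3 SD over all tested compounds, cut at about 24% in these data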;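 note: cytokine-independent growth of Ba/F3 cells driven by EpoR plus mutant JAK2; 0% = DMSO-treated cells and 100% = JAK inhibitor I control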
IEC-6 cytotox – kills IEC-6 intestinal cells in KLF5 counter-screen. AID 1825. IEC-6 cytotoxicity, luminescence viability. inhibition, % at 5 µM. 0.78% of 290,000 active; in the data active = inhibition above about 22%;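 note: 0% = plate median of test compound wells and 100% = cytotoxic reference compound wells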
BaF3 tox – reduces parental Ba/F3 cell viability, JAK2V617F counter-screen; CellTiter-Glo ATP luminescence; 1.1% of 220,000 active; inhibition, % at 5.6 µM;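 active = inhibition above a per-campaign cutoff, the mean inhibition of all tested compounds plus 3 SD, cut at about 27% in these data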;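 note: 0% = DMSO wells and 100% = JAK Inhibitor I control wells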
aSyn UTR inh – 5' untranslated region of α-synuclein, MLPCN primary screen; 0.82% of 300,000 active; alpha-synuclein 5'UTR reporter, inhibitor activity; inhibition, % (tested at 7.5 µM); in the data active = inhibition above about 60%;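 note: H4 neuroglioblastoma cells stably carrying SNCA 5'UTR luciferase fusion; 0% = DMSO wells and 100% = positive control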
* = called active by the depositor; ? = inconclusive; · = no result shown.

SMILES	APP 5UTR inh	KLF5 inhibitor	Ba/F3 V617F tox	IEC-6 cytotox	BaF3 tox	aSyn UTR inh
Cc1ccccc1-c1nc(CN2CCC(C(=O)NCCCN3CCCC3)CC2)c(C)o1	-1.2	19.4	2.0	-0.1	8.1	-33.4
CCOc1ccc(NC(=O)CN(C)C(=O)c2cccnc2SC)cc1OCC	·	-23.7	·	-0.9	·	0.3
CC(=O)c1c(C)[nH]c(C(=O)COc2cc(C)ccc2C(C)C)c1C	4.5	-10.5	45.4*	16.7	40.0*	23.0
O=[N+]([O-])c1ccc2[nH]nc(-c3ccccc3)c2c1	-20.9	-21.4	-2.4	-2.2	7.6	18.2
Cc1nc(-c2ccccc2)cc(N2CCCC2)n1	-0.8	4.5	-0.9	7.8	0.4	-35.0
CCCCNC(=O)[C@H](CSCc1ccccc1)N1Cc2ccccc2C1=O	-11.5	-16.0	-1.5	2.1	5.9	12.3
O=C1CCC/C1=C\Nc1ccc(Cl)c([N+](=O)[O-])c1	·	-1.8	1.0	0.3	58.4*	-14.8
CC12CC3CC(C)(C1)CC(C(=O)NNC(=O)c1ccncc1)(C3)C2	·	-5.4	·	6.6	·	6.7
CC(=O)Oc1ccccc1/C=C/c1nc2ccccc2c(=O)o1	·	52.1	·	-2.1	·	65.6*
Oc1[nH]c(N=C2N=c3ccccc3=N2)c2ccccc12	·	-81.0	21.0	77.0*	6.3	-59.8
Cc1ccc(S(=O)(=O)N2CCN(CC(=O)NC(=O)NCc3ccco3)CC2)cc1C	·	-5.5	-1.6	-6.1	-6.0	12.1
O=C(O)CCSc1ncnc2sc(-c3ccccc3)cc12	·	10.0	-6.4	0.7	-2.2	88.2*
Cn1nc(CC(=O)N2CCN(c3ccccc3)CC2)c2ccccc2c1=O	-20.3	15.7	4.0	11.3	8.0	13.3
O=C(OCc1nc2ccccc2s1)C1CCN(S(=O)(=O)c2cccs2)CC1	-29.4	-37.0	1.5	-1.1	96.2*	-43.9
Cc1cc(-n2c(C)cc(C(=O)COc3ccccc3[N+](=O)[O-])c2C)no1	-25.0	-29.8	1.7	-2.4	7.3	-67.5
Cc1ccc(Nc2cc(C(=O)NCCCN3CCOCC3)c3ccccc3n2)cc1C	·	-50.1	·	6.7	·	-48.5
CCc1nc2ccccc2c(C(=O)O)c1C	-8.6	0.7	3.0	-3.6	1.0	-6.3
COc1ccc(C2=Nn3c(nnc3-c3ccccn3)SC2)cc1OC	-8.1	-7.4	5.4	1.4	9.5	?
COc1ccccc1NC(=S)N1CCC(NC(=O)c2ccco2)CC1	12.8	-15.7	-2.9	-6.8	4.8	14.0
C=CCNC(=S)N(CC)c1cccc2ccccc12	-3.6	-17.0	34.3*	6.9	35.6*	-7.4
Cn1ccsc1=NC(=O)c1ccc(S(=O)(=O)C(F)F)cc1	·	-120.4	·	3.0	·	-96.4
Cc1ccc(-n2c(C)cc(C(=O)COc3cccnc3[N+](=O)[O-])c2C)cc1	-26.9	28.0	0.8	0.9	5.7	64.1*
COc1ccc(NC(=O)C(C)N2CCN(C)CC2)cc1 (stereo not drawn)	·	6.1	·	3.3	·	7.2
COc1ccc(CCn2c(C3CCCCC3)nc3c(c(=O)c4ccccc4n3C)c2=O)cc1	·	18.4	0.4	4.1	4.3	75.0*
c1ccc(-c2cc(N3CCCCC3)ncn2)cc1	-45.3	-57.7	-2.4	6.4	2.6	-134.8
SMILES	APP 5UTR inh	KLF5 inhibitor	Ba/F3 V617F tox	IEC-6 cytotox	BaF3 tox	aSyn UTR inh
Cc1ccc(C(=O)N2C(=O)C(c3ccccc3)Oc3ccccc32)cc1 (stereo not drawn)	·	6.6	-4.4	1.3	-0.3	92.8*
[2H]C(CCOS(N)(=O)=O)c1ccc(C(C)(C)C)cc1 (stereo not drawn)	·	7.3	·	13.0	·	80.0*
COc1ccc(S(=O)(=O)N2CCNC(=O)CC2)cc1	·	-9.5	·	4.0	·	-1.9
O=C(C1CCCCN1S(=O)(=O)c1ccccc1[N+](=O)[O-])N1CCCCC1 (stereo not drawn)	-16.8	-36.5	3.2	0.7	9.9	-35.5
O=C(/C=C/c1ccccc1)NCCS(=O)(=O)N1CCN(c2ccccc2F)CC1	·	·	·	·	·	6.5
O=C(c1ccc2c(c1)C(=O)N(CCCO)C2=O)c1ccc2c(c1)C(=O)N(CCCO)C2=O	0.6	26.2	0.9	2.3	3.7	·
Cc1ccc(S(=O)(=O)NCC(=O)NCC(=O)N2CCC(C)CC2)cc1	·	-18.8	·	-3.6	·	-3.7
CC(C)N(Cc1cc2ccccc2[nH]c1=O)C(=O)C1CCCCC1	-26.1	-12.8	-2.2	1.5	27.5*	11.8
CC1(C)NC(=O)N(CCCCOc2ccc(Cl)cc2C=O)C1=O	9.9	-1.4	71.3*	10.2	76.2*	-8.1
O=S(=O)(NCc1ccncc1)c1ccc(Br)s1	27.7	14.0	46.9*	13.3	62.2*	14.4
CCOC(=O)CS(=O)(=O)c1nc(-c2ccc(F)cc2)cc(C(F)(F)F)n1	60.7*	-2.1	-3.1	0.6	3.8	-32.8
CCC1(c2ccc(F)cc2)NC(=O)N(CC(=O)N2CCN(S(=O)(=O)c3ccc(C)cc3)CC2)C1=O (stereo not drawn)	·	·	·	·	·	27.8
CCOC(=O)c1sc(NS(=O)(=O)c2ccccc2Cl)nc1C	-8.1	-2.6	4.2	3.1	51.3*	16.8
O=C(Nc1ccccc1)Nc1cc([N+](=O)[O-])ccc1F	15.1	-8.6	-0.3	1.3	3.0	-12.2
O=C(Cn1cnc2ccccc2c1=O)N1CCc2ccccc2C1	8.1	-21.4	-3.7	-1.5	7.5	-5.6
COc1ccc(N=CC2=C(O)c3ccccc3C2=O)c(OC)c1	-176.5	-41.1	1.7	12.6	1.9	62.5*
COc1cc2ccccc2cc1C(=O)Nc1sc2c(c1C(N)=O)CCN(C(C)C)C2	·	-10.7	·	14.7	·	102.4*
CCCCc1ccc(S(=O)(=O)N2CCC3(CC2)OCCO3)cc1	·	-35.0	·	-5.0	·	-11.7
Cc1ccc(NC(=O)c2c(C(F)(F)F)nn(C)c2SCc2cccc(C(F)(F)F)c2)cc1C	·	7.5	42.5*	12.3	47.8*	-102.4
CC(C)CCNCC(O)CON=C1c2ccccc2-c2ccccc21 (stereo not drawn)	-22.8	-50.8	1.0	-0.6	5.3	86.2*
CC(=O)c1cc2c(cc1NC(=O)c1cc(C)nn1-c1ccccc1)OCO2	59.2*	-2.0	0.1	-2.0	5.8	2.4
FC(F)(F)c1ccc(Sc2nnc(-c3cccs3)n2CC2CCCO2)nc1 (stereo not drawn)	19.4	-11.9	-0.6	-0.3	1.2	19.8
COc1ccc(-c2oc3cc(OC)c(O)c(OC)c3c(=O)c2OC)cc1O	14.0	-25.5	7.8	10.3	1.3	65.0*
O=C(COC(=O)c1cc(-c2ccccc2Cl)nc2ccccc12)Nc1ncc(C(F)(F)F)cc1Cl	49.0*	15.9	-3.9	-1.8	0.4	39.5
COc1ccc(N2CCOCC2)c(NC(=O)c2cccnc2)c1	·	-21.9	·	4.2	·	8.9
Cc1cc(C(=O)COc2cccnc2[N+](=O)[O-])c(C)n1-c1ccccc1	21.4	-19.0	2.0	-4.2	5.2	99.8*
COc1cccc(CN(C)C(=O)c2cc(COc3ccc4ncccc4c3)on2)c1	9.2	-31.7	54.5*	13.9	71.3*	-15.4
